Measured values published in PubChem BioAssay AID588451 (Broad Institute, 2011).
Results with a measured potency or affinity are listed apart. Activity calls are given as the source filed them. No rule for the calls is given here.

Molecular target: Luciferin 4-monooxygenase (Photinus pyralis) (UniProt P08659)
Test: firefly luciferase enzyme inhibitors, dose response, biochemical, dry powder samples, plate reader (AID 588451)
Settings: purified firefly luciferase, luminescence plate reader; series mostly up to 8 µM

Luciferin 4-monooxygenase (Photinus pyralis), sequence (P08659 whole entry, looked up): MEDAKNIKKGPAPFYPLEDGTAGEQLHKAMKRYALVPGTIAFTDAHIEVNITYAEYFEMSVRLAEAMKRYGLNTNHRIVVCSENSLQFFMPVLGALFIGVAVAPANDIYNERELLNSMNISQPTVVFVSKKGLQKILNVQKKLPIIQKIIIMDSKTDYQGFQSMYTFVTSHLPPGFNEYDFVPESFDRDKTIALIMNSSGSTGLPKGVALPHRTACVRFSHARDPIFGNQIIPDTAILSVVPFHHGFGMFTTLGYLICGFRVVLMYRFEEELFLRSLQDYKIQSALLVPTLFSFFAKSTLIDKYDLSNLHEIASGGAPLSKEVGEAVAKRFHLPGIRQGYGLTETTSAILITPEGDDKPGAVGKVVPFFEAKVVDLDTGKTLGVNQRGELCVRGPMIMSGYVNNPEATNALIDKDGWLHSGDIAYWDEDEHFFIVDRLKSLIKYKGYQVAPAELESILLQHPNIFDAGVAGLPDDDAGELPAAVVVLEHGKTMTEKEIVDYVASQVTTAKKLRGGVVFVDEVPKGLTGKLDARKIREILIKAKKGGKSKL

Cc1ccc(C(=O)N/N=C/c2ccc([N+](=O)[O-])s2)cc1
outcome: inactive
